Data from the supplement of paper PMC3545927.
This is one part of the list. The true hit rate is not given.

Target: furin, P09958
Assay: furin cleavage Z-score vs untreated control; higher = more cleavage, active = 3.5 or more, inactive = 1 or less, 8 variable residues between constant flanks
Summary of the method: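 The cleavage Z-score is the log read count relative to furin-free reactions, lowess-adjusted and scaled by median absolute deviation. Counts came from sequencing DNA released from bead-bound 8-mer peptide–cDNA fusions after digestion with purified furin for 7.5, 15 or 30 min.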
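Also: purified furin at 1:10 enzyme:substrate in 50 mM HEPES pH 7.5.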

Chain of furin, P09958 (P09958 whole entry): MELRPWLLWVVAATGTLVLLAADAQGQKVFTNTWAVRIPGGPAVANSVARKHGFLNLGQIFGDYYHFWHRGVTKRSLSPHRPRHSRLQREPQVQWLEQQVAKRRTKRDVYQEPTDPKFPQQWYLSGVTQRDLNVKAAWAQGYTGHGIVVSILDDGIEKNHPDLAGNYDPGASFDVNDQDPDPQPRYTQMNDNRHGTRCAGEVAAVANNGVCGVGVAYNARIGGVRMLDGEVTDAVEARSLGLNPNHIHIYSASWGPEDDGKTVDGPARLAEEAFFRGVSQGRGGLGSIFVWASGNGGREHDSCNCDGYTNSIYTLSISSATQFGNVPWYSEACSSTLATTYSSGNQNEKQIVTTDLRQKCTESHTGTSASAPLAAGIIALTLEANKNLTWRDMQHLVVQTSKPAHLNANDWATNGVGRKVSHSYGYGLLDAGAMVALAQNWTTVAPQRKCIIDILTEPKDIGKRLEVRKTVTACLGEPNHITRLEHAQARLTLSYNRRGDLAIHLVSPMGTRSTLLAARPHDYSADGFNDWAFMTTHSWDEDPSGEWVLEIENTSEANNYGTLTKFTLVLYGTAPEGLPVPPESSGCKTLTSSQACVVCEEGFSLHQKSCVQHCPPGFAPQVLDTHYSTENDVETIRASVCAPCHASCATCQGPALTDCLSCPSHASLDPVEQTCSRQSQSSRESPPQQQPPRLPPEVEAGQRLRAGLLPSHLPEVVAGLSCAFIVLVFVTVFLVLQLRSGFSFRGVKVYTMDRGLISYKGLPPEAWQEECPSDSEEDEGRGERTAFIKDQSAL

CAHIDLLVGSAGNASASA [HC291]
furin cleavage Z-score (7.5 min): -0.513 (inactive) | furin cleavage Z-score (15 min): -1.31 (inactive) | furin cleavage Z-score (30 min): -1.06 (inactive)

CARAGRDVGSAGNASASA [FS-1989]
furin cleavage Z-score (7.5 min): 2.62 | furin cleavage Z-score (15 min): 3.76 (active) | furin cleavage Z-score (30 min): 2.8

CARSKRDVGSAGNASASA [FS-2379]
furin cleavage Z-score (7.5 min): 11.6 (active) | furin cleavage Z-score (15 min): 11.3 (active) | furin cleavage Z-score (30 min): 8.54 (active)

CARSKRRKYSAGNASASA [FS-2380]
furin cleavage Z-score (7.5 min): 0.793 (inactive) | furin cleavage Z-score (15 min): -0.279 (inactive) | furin cleavage Z-score (30 min): 0.723 (inactive)

CARSKRDISSAGNASASA [FS-3083]
furin cleavage Z-score (7.5 min): 9.51 (active) | furin cleavage Z-score (15 min): 11.2 (active) | furin cleavage Z-score (30 min): 9.07 (active)

CARSKRDGSEAGNASASA [FS-1868]
furin cleavage Z-score (7.5 min): 3.53 (active) | furin cleavage Z-score (15 min): 5.29 (active) | furin cleavage Z-score (30 min): 5.43 (active)

CARSYRGISSAGNASASA [FS-2093]
furin cleavage Z-score (7.5 min): 1.39 | furin cleavage Z-score (15 min): -0.63 (inactive) | furin cleavage Z-score (30 min): 0.639 (inactive)

CARSGRVVGSAGNASASA [FS-3235]
furin cleavage Z-score (7.5 min): -1.67 (inactive) | furin cleavage Z-score (15 min): 0.0813 (inactive) | furin cleavage Z-score (30 min): 0.573 (inactive)

CALATRSFGSAGNASASA [HC1334]
furin cleavage Z-score (7.5 min): -0.496 (inactive) | furin cleavage Z-score (15 min): 0.424 (inactive) | furin cleavage Z-score (30 min): -0.551 (inactive)

CARSKKIFGSAGNASASA [FS-2405]
furin cleavage Z-score (7.5 min): -1.12 (inactive) | furin cleavage Z-score (15 min): -0.175 (inactive) | furin cleavage Z-score (30 min): 0.546 (inactive)

CASTPCSAFLAGNASASA [HC2547]
furin cleavage Z-score (7.5 min): -0.397 (inactive) | furin cleavage Z-score (15 min): -0.0879 (inactive) | furin cleavage Z-score (30 min): 0.628 (inactive)

CAQKLPINALAGNASASA [HC1380]
furin cleavage Z-score (7.5 min): 0.17 (inactive) | furin cleavage Z-score (15 min): -0.107 (inactive) | furin cleavage Z-score (30 min): -0.819 (inactive)

CAGDFHYVTGAGNASASA [HC1209]
furin cleavage Z-score (7.5 min): -0.771 (inactive) | furin cleavage Z-score (15 min): -0.551 (inactive) | furin cleavage Z-score (30 min): -1.55 (inactive)

CATTPPSGSWAGNASASA [HC60]
furin cleavage Z-score (7.5 min): -1.04 (inactive) | furin cleavage Z-score (15 min): -0.299 (inactive) | furin cleavage Z-score (30 min): -0.554 (inactive)

CASYANGSGPAGNASASA [HC397]
furin cleavage Z-score (7.5 min): 0.376 (inactive) | furin cleavage Z-score (15 min): -1.07 (inactive) | furin cleavage Z-score (30 min): 0.0876 (inactive)

CADKEVVTSTAGNASASA [HC2294]
furin cleavage Z-score (7.5 min): -0.414 (inactive) | furin cleavage Z-score (15 min): -0.137 (inactive) | furin cleavage Z-score (30 min): -0.18 (inactive)

CAGENCGYRRAGNASASA [HC1506]
furin cleavage Z-score (7.5 min): -0.528 (inactive) | furin cleavage Z-score (15 min): -0.187 (inactive) | furin cleavage Z-score (30 min): -0.341 (inactive)

CAALKRPVEQAGNASASA [FS-2858]
furin cleavage Z-score (7.5 min): -1.15 (inactive) | furin cleavage Z-score (15 min): -0.538 (inactive) | furin cleavage Z-score (30 min): -0.285 (inactive)

CAIRSRVLREAGNASASA [FS-804]
furin cleavage Z-score (7.5 min): 12.6 (active) | furin cleavage Z-score (15 min): 10.5 (active) | furin cleavage Z-score (30 min): 8.33 (active)

CAIRSALKRPAGNASASA [FS-444]
furin cleavage Z-score (7.5 min): 0.37 (inactive) | furin cleavage Z-score (15 min): -0.823 (inactive) | furin cleavage Z-score (30 min): -0.407 (inactive)

CAIRQVGDFHAGNASASA [HC1207]
furin cleavage Z-score (7.5 min): -0.371 (inactive) | furin cleavage Z-score (15 min): -0.615 (inactive) | furin cleavage Z-score (30 min): -1.78 (inactive)

CAAEVRSKRRAGNASASA [FS-3]
furin cleavage Z-score (7.5 min): 4.87 (active) | furin cleavage Z-score (15 min): 4.38 (active) | furin cleavage Z-score (30 min): 5.1 (active)

CAAERRSVIRAGNASASA [FS-1666]
furin cleavage Z-score (7.5 min): -0.389 (inactive) | furin cleavage Z-score (15 min): -2.19 (inactive) | furin cleavage Z-score (30 min): -0.341 (inactive)

CAALKRSKRRAGNASASA [FS-1445]
furin cleavage Z-score (7.5 min): 11.5 (active) | furin cleavage Z-score (15 min): 10.6 (active) | furin cleavage Z-score (30 min): 8.09 (active)

CAPLRRSKRRAGNASASA [FS-1148]
furin cleavage Z-score (7.5 min): 9.4 (active) | furin cleavage Z-score (15 min): 9.64 (active) | furin cleavage Z-score (30 min): 8.71 (active)

CAEVVPSTWVAGNASASA [HC140]
furin cleavage Z-score (7.5 min): -0.678 (inactive) | furin cleavage Z-score (15 min): -0.107 (inactive) | furin cleavage Z-score (30 min): 0.5 (inactive)

CAESAGVQEDAGNASASA [HC1533]
furin cleavage Z-score (7.5 min): -0.496 (inactive) | furin cleavage Z-score (15 min): -1.46 (inactive) | furin cleavage Z-score (30 min): -0.975 (inactive)

CAQLFTFSPRAGNASASA [HC305]
furin cleavage Z-score (7.5 min): -0.105 (inactive) | furin cleavage Z-score (15 min): -0.574 (inactive) | furin cleavage Z-score (30 min): 0.219 (inactive)

CASIFLLALLAGNASASA [HC248]
furin cleavage Z-score (7.5 min): -0.433 (inactive) | furin cleavage Z-score (15 min): -0.299 (inactive) | furin cleavage Z-score (30 min): -0.909 (inactive)

CAGNWFGCTWAGNASASA [HC434]
furin cleavage Z-score (7.5 min): 2 | furin cleavage Z-score (15 min): 1.1 | furin cleavage Z-score (30 min): -0.112 (inactive)

CARAHRSVLAAGNASASA [FS-1943]
furin cleavage Z-score (7.5 min): -0.832 (inactive) | furin cleavage Z-score (15 min): -0.15 (inactive) | furin cleavage Z-score (30 min): 2.24

CAAVTHINSVAGNASASA [HC1428]
furin cleavage Z-score (7.5 min): -1.27 (inactive) | furin cleavage Z-score (15 min): -0.864 (inactive) | furin cleavage Z-score (30 min): -0.253 (inactive)

CASRKRSFFRAGNASASA [FS-3137]
furin cleavage Z-score (7.5 min): -0.305 (inactive) | furin cleavage Z-score (15 min): 2.22 | furin cleavage Z-score (30 min): 0.35 (inactive)

CAFRSRSKRRAGNASASA [FS-773]
furin cleavage Z-score (7.5 min): 8.16 (active) | furin cleavage Z-score (15 min): 8.31 (active) | furin cleavage Z-score (30 min): 7.71 (active)

CATRARSLRFAGNASASA [FS-1099]
furin cleavage Z-score (7.5 min): -0.222 (inactive) | furin cleavage Z-score (15 min): 2.2 | furin cleavage Z-score (30 min): 1.03

CANRKRSKRRAGNASASA [FS-1240]
furin cleavage Z-score (7.5 min): 10.6 (active) | furin cleavage Z-score (15 min): 10.8 (active) | furin cleavage Z-score (30 min): 8.12 (active)

CANRKRNKKQAGNASASA [FS-1239]
furin cleavage Z-score (7.5 min): 0.136 (inactive) | furin cleavage Z-score (15 min): 0.864 (inactive) | furin cleavage Z-score (30 min): 2.02

CATCSRHKRRAGNASASA [FS-96]
furin cleavage Z-score (7.5 min): 4.62 (active) | furin cleavage Z-score (15 min): 7.75 (active) | furin cleavage Z-score (30 min): 7.17 (active)

CAFRSRSLREAGNASASA [FS-774]
furin cleavage Z-score (7.5 min): 5.16 (active) | furin cleavage Z-score (15 min): 6.5 (active) | furin cleavage Z-score (30 min): 6.69 (active)

CADLSDGSWSAGNASASA [HC1360]
furin cleavage Z-score (7.5 min): -0.871 (inactive) | furin cleavage Z-score (15 min): -1.27 (inactive) | furin cleavage Z-score (30 min): -0.416 (inactive)

CARRIRFVGRAGNASASA [FS-3261]
furin cleavage Z-score (7.5 min): 0.201 (inactive) | furin cleavage Z-score (15 min): 1.15 | furin cleavage Z-score (30 min): 3.25

CARRQVWKRRAGNASASA [FS-1161]
furin cleavage Z-score (7.5 min): 0.586 (inactive) | furin cleavage Z-score (15 min): 4.58 (active) | furin cleavage Z-score (30 min): 4.41 (active)

CARRLRDKRRAGNASASA [FS-713]
furin cleavage Z-score (7.5 min): 0.73 (inactive) | furin cleavage Z-score (15 min): 2.01 | furin cleavage Z-score (30 min): 1.44
